This note sets out measurements from PubChem BioAssay (NCATS).

Assay [1] in a line: P-glycoprotein substrates identified in KB-8-5-11 adenocarcinoma cell line, qHTS therapeutic library screen (AID 1346987). Note: nearly all actives have a fitted effect of over 65% in size. Note: potency is the fitted concentration of half-maximal effect. The procedure, abridged:
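Compounds are pinned in dose-response onto KB-8-5-11 cells (500 cells/well, colchicine-free medium) and left 72 h at 37 degree C. CellTiter-Glo luminescence then yields AC50 values.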
On the technique in general: Quantitative high-throughput screening tests each substance at several concentrations.

Assay [2] can be described thus: NS1 protein of Zika virus - qHTS assay to identify small molecule inhibitors in human HEK 293 cells (AID 1347053). Note: nearly all actives have a fitted effect of over 55% in size. Note: potency is the fitted concentration of half-maximal effect. The method, boiled down: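 Readout was TR-FRET using paired anti-NS1 antibodies after 24 h infection of HEK 293 cells with ZIKV MR766 (MOI = 0.5). Compound preceded virus by 1 h; reduced signal reflects lower NS1 expression.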
Assay [3] is described as follows: qHTS of pediatric cancer cell lines to identify multiple opportunities for drug repurposing: Primary screen for DAOY cells (AID 1347090). Note: nearly all actives have a fitted effect of over 55% in size. Note: potency is the fitted concentration of half-maximal effect. The method, boiled down: (§1)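 Viability measured as metabolically active cells via CellTiter-Glo luminescence following 48 hours of compound exposure, 11-point dilutions in confirmatory testing. 500-1,000 cells/well plated 5 hours before dosing; controls were DMSO and 2.3 µM bortezomib.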

Assay [4] is described as follows: qHTS of pediatric cancer cell lines to identify multiple opportunities for drug repurposing: Primary screen for SJ-GBM2 cells (AID 1347091). Note: potency is the fitted concentration of half-maximal effect. The procedure, abridged: as §1
Assay [5] in a line: qHTS of pediatric cancer cell lines to identify multiple opportunities for drug repurposing: Primary screen for SK-N-MC cells (AID 1347093). Note: potency is the fitted concentration of half-maximal effect. The method, boiled down: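 Metabolically active cells were quantified by ATP-dependent luminescence (CellTiter-Glo, 15 min at room temperature) following 48 h treatment. Cells had been plated at 500-1,000 per well and settled for 5 h beforehand.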

Assay [6] in a line: qHTS of pediatric cancer cell lines to identify multiple opportunities for drug repurposing: Primary screen for BT-37 cells (AID 1347094). Note: potency is the fitted concentration of half-maximal effect. The procedure, abridged:
(§2)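 Primary screen of approved and investigational compounds on cells in growth media at 37 degrees C, 5% CO2. MIPE set at 11-point and NPC set at 8-point dilutions; viability scored by ATP-based luminescence at 48 hours.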

A short description of assay [7]: qHTS of pediatric cancer cell lines to identify multiple opportunities for drug repurposing: Primary screen for NB-EBc1 cells (AID 1347095). Note: potency is the fitted concentration of half-maximal effect. The method, boiled down: as §2
The nature of assay [8]: qHTS of pediatric cancer cell lines to identify multiple opportunities for drug repurposing: Primary screen for TC32 cells (AID 1347089). Note: nearly all actives have a fitted effect of over 60% in size. Note: potency is the fitted concentration of half-maximal effect. The method, boiled down: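 TC32 cells, 500-1,000/well in growth medium, compound-treated 48 h at 37 °C; viability from CellTiter-Glo luminescence. Primary screen: MIPE 11-point (0.78 nM–46 µM final), NPC 8-point (0.59 nM–46 µM final); confirmatory at 11-point dilutions.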

Assay [9] in a line: qHTS of pediatric cancer cell lines to identify multiple opportunities for drug repurposing: Primary screen for A673 cells (AID 1347092). Note: nearly all actives have a fitted effect of over 45% in size. Note: potency is the fitted concentration of half-maximal effect. The procedure, abridged: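 A673 cells (500-1,000 cells/well) were treated 48 hours at 37 degrees C with compounds at 11-point (0.78 nM to 46 µM) or 8-point (0.59 nM to 46 µM) dilutions. Viability read by CellTiter-Glo luminescence; concentration-response curves fitted.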

Assay [10] is described as follows: qHTS of pediatric cancer cell lines to identify multiple opportunities for drug repurposing: Primary screen for U-2 OS cells (AID 1347096). Note: nearly all actives have a fitted effect of over 50% in size. The method, boiled down:
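Viability after 48 h compound treatment at 37C, 500-1,000 cells/well, read as ATP luminescence with CellTiter-Glo. Primary screens used 11-point (MIPE, 0.78 nM-46 µM) or 8-point (NPC, 0.59 nM-46 µM) final concentrations; follow-up screens used 11-point dilutions.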

Assay [11] deals with Atrial natriuretic peptide receptor 1 (Homo sapiens) (UniProt P16066). Briefly: Natriuretic polypeptide receptor (hNpr1) antagonism - Pilot screen (AID 1347049; calls by dose curve;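 note: agonist-evoked cGMP luminescence read 20 min after hNppA addition; series mostly up to about 58 µM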). The procedure, abridged: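 cGMP-sensor HEK293/hNpr1 cells, 1500/well, plated overnight at 37C. 2% GloSensor reagent, 2 h RT. Compound (23 nL pin transfer) 30 min RT, baseline luminescence pre-read. 0.1 nM hNppA, 20 min RT, post-read.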
Atrial natriuretic peptide receptor 1 (Homo sapiens), sequence (P16066 whole entry, looked up): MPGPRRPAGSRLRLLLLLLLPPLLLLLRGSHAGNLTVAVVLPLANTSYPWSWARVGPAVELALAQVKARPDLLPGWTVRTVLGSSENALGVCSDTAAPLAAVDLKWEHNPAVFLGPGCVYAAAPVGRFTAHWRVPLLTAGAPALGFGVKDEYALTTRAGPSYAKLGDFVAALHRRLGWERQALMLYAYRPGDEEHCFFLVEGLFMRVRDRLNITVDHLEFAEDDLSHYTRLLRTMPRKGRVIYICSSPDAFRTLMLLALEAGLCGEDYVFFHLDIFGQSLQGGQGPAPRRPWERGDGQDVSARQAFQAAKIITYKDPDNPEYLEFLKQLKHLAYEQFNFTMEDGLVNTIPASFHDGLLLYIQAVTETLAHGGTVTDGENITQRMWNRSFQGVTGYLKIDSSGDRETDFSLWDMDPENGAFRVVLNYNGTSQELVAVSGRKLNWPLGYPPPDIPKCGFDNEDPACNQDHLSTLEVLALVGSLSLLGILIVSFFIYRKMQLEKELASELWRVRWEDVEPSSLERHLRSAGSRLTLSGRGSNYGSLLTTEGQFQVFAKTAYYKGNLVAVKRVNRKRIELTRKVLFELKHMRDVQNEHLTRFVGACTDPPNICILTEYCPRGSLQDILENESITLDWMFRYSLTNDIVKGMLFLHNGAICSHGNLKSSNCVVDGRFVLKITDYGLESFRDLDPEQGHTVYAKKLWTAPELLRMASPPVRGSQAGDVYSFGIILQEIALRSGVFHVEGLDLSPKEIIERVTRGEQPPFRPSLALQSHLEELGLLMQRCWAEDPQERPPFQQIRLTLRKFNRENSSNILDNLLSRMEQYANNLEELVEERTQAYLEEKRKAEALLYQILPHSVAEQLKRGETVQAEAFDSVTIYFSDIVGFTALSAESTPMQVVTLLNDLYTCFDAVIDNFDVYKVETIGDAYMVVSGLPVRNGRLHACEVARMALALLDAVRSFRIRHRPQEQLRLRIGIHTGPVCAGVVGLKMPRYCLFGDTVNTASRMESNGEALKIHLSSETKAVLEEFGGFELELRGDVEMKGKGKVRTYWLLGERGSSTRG

In assay [12] the target is Atrial natriuretic peptide receptor 2 (Homo sapiens) (UniProt P20594). Briefly: Natriuretic polypeptide receptor (hNpr2) antagonism - Pilot subtype selectivity assay (AID 1347050; calls by dose curve). The procedure, abridged: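 Luminescence from a genetically encoded cGMP luciferase biosensor in hNpr2-expressing HEK293 cells is read before and 20 min after adding 1 nM hNppC. Test compounds, in interplate 1:5 titrations, are added 30-50 min ahead of the agonist.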
Atrial natriuretic peptide receptor 2 (Homo sapiens), sequence (P20594 whole entry, looked up): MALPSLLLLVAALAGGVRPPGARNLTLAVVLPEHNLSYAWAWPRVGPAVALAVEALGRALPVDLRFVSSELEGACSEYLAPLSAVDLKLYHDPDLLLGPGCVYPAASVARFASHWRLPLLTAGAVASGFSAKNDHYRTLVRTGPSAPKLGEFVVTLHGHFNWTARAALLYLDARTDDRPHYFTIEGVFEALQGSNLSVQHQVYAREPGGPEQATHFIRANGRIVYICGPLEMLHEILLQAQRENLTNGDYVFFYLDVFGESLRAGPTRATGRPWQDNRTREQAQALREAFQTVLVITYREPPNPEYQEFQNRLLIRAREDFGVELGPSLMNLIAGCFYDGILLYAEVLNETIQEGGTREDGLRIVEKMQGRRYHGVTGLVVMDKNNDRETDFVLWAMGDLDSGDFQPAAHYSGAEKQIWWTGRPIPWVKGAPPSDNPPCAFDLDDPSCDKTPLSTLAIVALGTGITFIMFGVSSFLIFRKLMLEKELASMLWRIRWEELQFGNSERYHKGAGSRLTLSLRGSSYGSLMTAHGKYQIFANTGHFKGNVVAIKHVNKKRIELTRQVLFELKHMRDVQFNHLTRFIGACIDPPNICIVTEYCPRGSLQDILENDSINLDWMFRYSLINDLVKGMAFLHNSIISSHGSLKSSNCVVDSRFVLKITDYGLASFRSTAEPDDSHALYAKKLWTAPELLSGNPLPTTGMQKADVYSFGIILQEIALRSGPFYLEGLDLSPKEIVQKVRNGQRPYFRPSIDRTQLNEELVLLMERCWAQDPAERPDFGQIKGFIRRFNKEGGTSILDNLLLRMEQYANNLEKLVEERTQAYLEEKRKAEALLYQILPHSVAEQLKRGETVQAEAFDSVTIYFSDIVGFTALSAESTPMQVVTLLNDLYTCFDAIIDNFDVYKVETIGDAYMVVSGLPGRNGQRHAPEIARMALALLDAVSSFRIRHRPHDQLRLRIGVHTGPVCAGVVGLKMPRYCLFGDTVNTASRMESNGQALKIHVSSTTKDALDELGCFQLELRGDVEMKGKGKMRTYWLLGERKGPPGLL

For assay [13], the target named is Parathyroid hormone/parathyroid hormone-related peptide receptor (Homo sapiens) (UniProt Q03431). Briefly: qHTS for PTHR1 Agonists: Optimization Screen against the NCGC LOPAC library (AID 1347079).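 Note: GloSensor cAMP luminescence in HEK-293 GP2 cells expressing human PTHR1 with IBMX.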 The procedure, abridged: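 HEK-293 GP2 cells, PTHR1 + GloSensor cAMP; 3000 cells/well, o/n. Luciferin + IBMX 0.5mM each (stock), 1 hr 37C. Cpd titration, 1 hr 37C. Lum after 15 min RT. Ctrl M-PTH(1-15) top 10uM.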
Parathyroid hormone/parathyroid hormone-related peptide receptor (Homo sapiens), sequence (Q03431 whole entry, looked up): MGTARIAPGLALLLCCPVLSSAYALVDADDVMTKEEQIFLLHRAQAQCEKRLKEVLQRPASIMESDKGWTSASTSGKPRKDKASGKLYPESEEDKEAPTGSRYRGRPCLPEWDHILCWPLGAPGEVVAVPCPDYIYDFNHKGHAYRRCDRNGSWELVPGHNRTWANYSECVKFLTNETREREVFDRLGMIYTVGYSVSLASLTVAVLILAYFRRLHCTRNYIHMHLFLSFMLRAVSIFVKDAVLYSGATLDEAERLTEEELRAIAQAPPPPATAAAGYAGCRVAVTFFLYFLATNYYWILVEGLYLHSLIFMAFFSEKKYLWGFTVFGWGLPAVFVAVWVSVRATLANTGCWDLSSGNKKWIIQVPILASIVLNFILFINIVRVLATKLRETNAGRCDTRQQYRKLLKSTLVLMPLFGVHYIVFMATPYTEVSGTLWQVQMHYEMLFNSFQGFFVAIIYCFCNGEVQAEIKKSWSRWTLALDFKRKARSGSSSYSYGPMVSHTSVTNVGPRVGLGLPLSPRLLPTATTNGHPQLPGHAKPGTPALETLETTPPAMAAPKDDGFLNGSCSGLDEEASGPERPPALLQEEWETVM

Assay [14] can be described thus: Natriuretic polypeptide receptor (hNpr1) antagonism - Pilot counterscreen GloSensor control cell line (AID 1347045; calls by dose curve; note: series mostly up to about 38 µM). The method, boiled down: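 Control counterscreen: luciferase cGMP-biosensor HEK293 cells (no Npr1) received compound for 30 min at room temperature after GloSensor substrate loading. Luminescence was measured before and 20 min after soluble guanylyl cyclase activation by 50 uM nitroprusside.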
For orientation: Counterscreens check selectivity or assay interference.

Assay [15] addresses T1, Tyrosine-protein phosphatase non-receptor type substrate 1 (Homo sapiens) + Leukocyte surface antigen CD47 (Homo sapiens) (UniProt P78324+Q08722). Briefly: CD47-SIRPalpha protein protein interaction - LANCE assay qHTS validation (AID 1347057; active = well fitted curve in the direction sought with a large enough effect in the signal ratio, with a control signal flat, not every such curve was filed as active; the % refers to the signal ratio; note: series mostly up to about 38 µM). The method, boiled down:
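Inhibition of soluble CD47/SIRPalpha ectodomain association by titrated compounds, measured as 665/615 nm time-resolved FRET ratio after sequential 30 min room-temperature incubations.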
A general note: Time-resolved FRET reads energy transfer from a long-lived donor to a nearby acceptor.

Assay [16] concerns the target T1, Tyrosine-protein phosphatase non-receptor type substrate 1 (Homo sapiens) + Leukocyte surface antigen CD47 (Homo sapiens). Briefly: CD47-SIRPalpha protein protein interaction - HTRF assay qHTS validation (AID 1347058; active = well fitted curve in the direction sought with a large enough effect in the signal ratio, not every such curve was filed as active; the % refers to the signal ratio; note: series mostly up to about 38 µM). The method, boiled down: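 Soluble extracellular domains (6His-CD47, Avi-tag-biotinylated SIRPalpha) in PBS pH 7.4 with 0.05% IGEPAL CA-630. Compounds were preincubated 30 min at RT with CD47 and anti-His-Eu, then SIRPalpha and SAV-XL665 were added. TR-FRET 665/615 ratio.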

Assay [17] has the same target. Briefly: CD47-SIRPalpha protein protein interaction - Alpha assay qHTS validation (AID 1347059).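 Note: bead proximity luminescence from CD47 binding SIRPalpha after compound preincubation with SIRPalpha.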 The method, boiled down: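 SIRPalpha-biotin 25 nM + cpd, 30 min RT, dark; add CD47-His 12.5 nM, 30 min; add Ni-NTA/SAV beads 10 ug/mL, 30 min; AlphaScreen. Buffer PBS pH 7.4 + 0.05% IGEPAL CA-630. Non-biotinylated SIRPalpha as control inhibitor.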

Records with an inconclusive call do not appear. Active and inactive are the calls of the source. Unless noted, calls come from the whole dose curve; as a rule, active = well fitted curve in the direction sought with a large enough effect; inconclusive = small, poorly fitted or top-dose-only effect, or another doubt; inactive = no such curve, though single readings can be large; an effect the other way counts as inactive or inconclusive.

T1 sequence (P78324 whole entry, looked up, the tested form may be a part): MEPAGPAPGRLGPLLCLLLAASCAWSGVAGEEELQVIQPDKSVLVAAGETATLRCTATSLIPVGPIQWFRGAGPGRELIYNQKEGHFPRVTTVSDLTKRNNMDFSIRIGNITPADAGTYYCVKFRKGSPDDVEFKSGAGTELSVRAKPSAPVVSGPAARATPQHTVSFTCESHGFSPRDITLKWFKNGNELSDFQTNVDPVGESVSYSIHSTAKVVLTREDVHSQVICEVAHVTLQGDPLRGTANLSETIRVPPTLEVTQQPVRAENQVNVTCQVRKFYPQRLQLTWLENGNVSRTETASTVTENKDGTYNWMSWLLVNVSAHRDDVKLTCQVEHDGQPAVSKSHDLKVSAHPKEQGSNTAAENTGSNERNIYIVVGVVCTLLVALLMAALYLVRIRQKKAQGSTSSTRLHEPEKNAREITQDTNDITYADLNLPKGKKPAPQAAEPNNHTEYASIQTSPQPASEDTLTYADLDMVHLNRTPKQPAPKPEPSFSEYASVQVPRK
T1 sequence (Q08722 whole entry, looked up, the tested form may be a part): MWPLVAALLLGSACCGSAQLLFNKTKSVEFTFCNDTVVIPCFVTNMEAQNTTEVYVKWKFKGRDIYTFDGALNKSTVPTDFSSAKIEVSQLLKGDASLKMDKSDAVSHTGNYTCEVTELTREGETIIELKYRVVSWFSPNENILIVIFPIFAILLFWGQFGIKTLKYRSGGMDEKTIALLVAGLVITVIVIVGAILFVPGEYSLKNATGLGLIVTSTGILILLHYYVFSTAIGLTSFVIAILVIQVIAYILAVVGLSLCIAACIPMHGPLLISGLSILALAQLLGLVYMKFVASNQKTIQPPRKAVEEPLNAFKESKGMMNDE

As to `Nc1ccc(C(=O)Nc2ccccc2N)cc1`, the Potency in [1] is 16.4 µM (active); in assay [3] it was 16.8 µM (active); in assay [4] it was 13.3 µM (active); in assay [5], 3.76 µM (active); in assay [6] it was 17.4 µM (active); in assay [7], 3.76 µM (active). Moreover, the Potency result in assay [2] is “inactive”.

As for `Nc1ccn([C@@H]2O[C@H](CO)[C@@H](O)C2(F)F)c(=O)n1`, the Potency is 3.16 µM (active) in assay [2]; 0.0118 µM (active) in assay [8]; 2.66 µM (active) in [3]; 0.473 µM (active) in [4]; 0.0042 µM (active) in assay [9]; 0.106 µM (active) in assay [5]. The Potency was 0.0049 µM (active) in assay [6] and 1.19 µM (active) in assay [7]. The Potency result in assay [10] was “inactive”.

For the molecule `c1ccc(OCc2ccc(CCCN3CCOCC3)cc2)cc1`, the Potency entry in [2], in [8], in assay [3], in assay [4], in [9] and in [5] was “inactive” throughout. The Potency entry in assay [6], in [7] and in [10] was “inactive” each time.

On to `COC(=O)[C@H]1[C@H]2C[C@H]3c4[nH]c5ccccc5c4CCN3C[C@H]2CC[C@@H]1O`, for which the call in assay [11], in assay [12] and in assay [13] was inactive. The Potency entry in assay [2] is “inactive”.

In the case of `C[C@]12CC[C@H]3[C@@H](CCC4=CC(=O)CC[C@@]43C)[C@@H]1CC[C@@H]2C(=O)CO`, the Potency result in assay [2], in assay [8], in assay [3], in [4], in assay [9] and in [5] was “inactive” each time. Further, the Potency result in assay [6], in [7] and in assay [10] was “inactive” each time.

Regarding `NC(=O)CC[C@@H]1NC(=O)[C@H](Cc2ccccc2)NC(=O)[C@H](Cc2ccc(O)cc2)NC(=O)CCSSC[C@@H](C(=O)N2CCC[C@H]2C(=O)N[C@@H](CCCN=C(N)N)C(=O)NCC(N)=O)NC(=O)[C@H](CC(N)=O)NC1=O`, the Potency entry in assay [2], in [8], in [3], in assay [4], in assay [9] and in assay [5] was “inactive” each time. The Potency result in [6], in assay [7] and in [10] was “inactive” in each case.

`O=C(N/N=C/c1ccccc1O)c1ccncc1`: in assay [1], the Potency entry is “inactive”. Further, the Potency in assay [8] is 23.6 µM (active); in [3], 4.22 µM (active); in assay [6] it was 11 µM (active); in [7], 18.8 µM (active).

For the molecule `CCCCC1=NC2(CCCC2)C(=O)N1Cc1ccc(-c2ccccc2-c2nn[nH]n2)cc1`, the Potency result in [2], in assay [8], in [3], in assay [4], in [9] and in assay [5] was “inactive” throughout. Besides, the Potency result in assay [6], in assay [7] and in assay [10] was “inactive” in each case.

Turning to `CC(C)(CO)[C@@H](O)C(=O)NCCCO`, the Potency result in assay [2], in [8], in [3], in assay [4], in [9] and in assay [5] was “inactive” each time. Moreover, the Potency result in assay [6], in assay [7] and in assay [10] was “inactive” each time.

On to `COc1cc2c(cc1OC)[C@@H]1CC(=O)[C@@H](CC(C)C)CN1CC2`, for which the Potency result in [2], in [8], in assay [3], in assay [4], in [9] and in assay [5] was “inactive” in each case. The Potency entry in assay [6], in assay [7] and in assay [10] was “inactive” each time.

As for `CO/N=C1\CN(c2nc3c(cc2F)c(=O)c(C(=O)O)cn3C2CC2)CC1CN` (stereo unspecified), the Potency result in assay [2], in assay [8], in [3], in assay [4], in [9] and in assay [5] was “inactive” each time. In addition, the Potency result in [6], in assay [7] and in [10] was “inactive” throughout.

As for `C[C@H]1[C@H](NC(=O)/C(=N/OC(C)(C)C(=O)O)c2csc(N)n2)C(=O)N1S(=O)(=O)O` (stereo in doubt), the Potency entry in assay [2], in [8], in [3], in [4], in [9] and in assay [5] was “inactive” each time. In addition, the Potency entry in [6], in assay [7] and in assay [10] was “inactive” each time.

On to `CCN1CCC[C@H]1CNC(=O)c1c(OC)ccc(Br)c1OC`, for which the Potency result in [2], in assay [8], in [3], in [4], in assay [9] and in assay [5] was “inactive” throughout. Moreover, the Potency entry in assay [6], in assay [7] and in assay [10] was “inactive” throughout.

Consider `Oc1ccc(Cl)c2cccnc12`, for which the Potency result in assay [1], in assay [4] and in assay [10] was “inactive” throughout.

For `COc1ccc(OC)c(C(O)CNC(=O)CN)c1` (stereo unspecified), the Potency result in assay [2], in assay [8], in assay [3], in assay [4], in assay [9] and in assay [5] was “inactive” throughout. Also, the Potency result in [6], in assay [7] and in assay [10] was “inactive” in each case.

For `NC(=O)c1cc[n+](CC2=C(C(=O)[O-])N3C(=O)[C@@H](NC(=O)Cc4cccs4)[C@H]3SC2)cc1`, the Potency entry in assay [2], in assay [8], in [3], in assay [4], in assay [9] and in assay [5] was “inactive” in each case. Besides, the Potency result in [6], in assay [7] and in [10] was “inactive” each time.

For `Cc1cccn2c(=O)c(-c3nnn[nH]3)cnc12`, the Potency result in assay [2], in assay [8], in [3], in assay [4], in assay [9] and in [5] was “inactive” in each case. Further, the Potency entry in assay [6], in [7] and in assay [10] was “inactive” each time.

As for `CCCCOc1ccc(OCCCN2CCOCC2)cc1`, the Potency result in assay [2], in [8], in assay [3], in assay [4], in [9] and in [5] was “inactive” each time. Besides, the Potency entry in [6], in [7] and in assay [10] was “inactive” each time.

`CN1C2CCC1CC(OC(=O)c1c[nH]c3ccccc13)C2` (stereo unspecified): the molecule was classed as inactive in [14], in assay [11], in assay [12], in assay [15], in assay [16] and in assay [13]. Besides, the Potency entry in assay [2] and in [17] was “inactive” throughout.

Consider `CCCCCCCCCCCCCCCC[N+](C)(C)CCN(Cc1ccc(OC)cc1)c1ncccn1`, for which, in [1], the Potency result is “inactive”. The Potency was 16.8 µM (active) in assay [9], 13.3 µM (active) in assay [5] and 24.6 µM (active) in [6].

Consider `COc1cccc(OC)c1C(=O)N[C@@H]1C(=O)N2[C@@H]1SC(C)(C)[C@@H]2C(=O)O`, for which the Potency entry in assay [2], in [8], in assay [3], in [4], in assay [9] and in assay [5] was “inactive” each time. For the same molecule, the Potency result in assay [6], in assay [7] and in [10] was “inactive” throughout.
